# Experimental data taken from the supplement of paper PMC10849652.
# About 7,900 targets were measured; listed, in parts, are those with a hit and a random draw of the rest. About 0.6% of all pairs of compound and target were hits. Unmarked numbers belong to inactive results.
# Compound: C=CC(=O)N1CCC[C@@H](n2nc(-c3ccc(Oc4ccccc4)cc3)c3c(N)ncnc32)C1 [ibrutinib]
# Experiment: log2 fold change, soluble protein after heating vs DMSO (PISA); higher = thermal stabilisation; K562 cells, 10 uM, 30 min; active = over 0.2 and 3.5 SD of the protein, either way, in both replicates (recomputed)
# How it was run: (§1)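 Values are thermal stability changes relative to control samples and are taken from duplicates. They are stated as log2 fold changes. Before quantification by TMTpro 16plex LC-MS/MS with equalised channel sums, K562 cells at 2×10^6 cells/mL were treated with 10 μM compound for 30 min, heated in aliquots for 3 min across 48°C-58°C, pooled, extracted in PBS with 0.5% NP-40 at 4°C, and centrifuged at 21,000xg for 90 min to give the soluble supernatant.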
# UniProt P00374, sequence (P00374 whole entry, looked up): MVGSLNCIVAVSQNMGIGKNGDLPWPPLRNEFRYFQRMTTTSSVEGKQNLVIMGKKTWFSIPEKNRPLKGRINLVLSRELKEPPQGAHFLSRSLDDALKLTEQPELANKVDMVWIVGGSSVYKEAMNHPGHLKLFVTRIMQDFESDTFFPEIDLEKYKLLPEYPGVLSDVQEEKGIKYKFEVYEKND
# UniProt Q9BW60, sequence (Q9BW60 whole entry, looked up): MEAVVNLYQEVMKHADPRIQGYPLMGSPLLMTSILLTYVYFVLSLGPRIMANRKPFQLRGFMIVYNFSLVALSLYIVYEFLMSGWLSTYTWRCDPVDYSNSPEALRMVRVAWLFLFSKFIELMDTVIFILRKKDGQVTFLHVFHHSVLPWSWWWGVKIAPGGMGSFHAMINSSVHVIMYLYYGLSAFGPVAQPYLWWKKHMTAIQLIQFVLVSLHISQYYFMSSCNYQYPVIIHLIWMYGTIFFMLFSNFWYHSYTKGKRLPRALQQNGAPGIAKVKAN
# UniProt Q14689, sequence (Q14689 whole entry, looked up): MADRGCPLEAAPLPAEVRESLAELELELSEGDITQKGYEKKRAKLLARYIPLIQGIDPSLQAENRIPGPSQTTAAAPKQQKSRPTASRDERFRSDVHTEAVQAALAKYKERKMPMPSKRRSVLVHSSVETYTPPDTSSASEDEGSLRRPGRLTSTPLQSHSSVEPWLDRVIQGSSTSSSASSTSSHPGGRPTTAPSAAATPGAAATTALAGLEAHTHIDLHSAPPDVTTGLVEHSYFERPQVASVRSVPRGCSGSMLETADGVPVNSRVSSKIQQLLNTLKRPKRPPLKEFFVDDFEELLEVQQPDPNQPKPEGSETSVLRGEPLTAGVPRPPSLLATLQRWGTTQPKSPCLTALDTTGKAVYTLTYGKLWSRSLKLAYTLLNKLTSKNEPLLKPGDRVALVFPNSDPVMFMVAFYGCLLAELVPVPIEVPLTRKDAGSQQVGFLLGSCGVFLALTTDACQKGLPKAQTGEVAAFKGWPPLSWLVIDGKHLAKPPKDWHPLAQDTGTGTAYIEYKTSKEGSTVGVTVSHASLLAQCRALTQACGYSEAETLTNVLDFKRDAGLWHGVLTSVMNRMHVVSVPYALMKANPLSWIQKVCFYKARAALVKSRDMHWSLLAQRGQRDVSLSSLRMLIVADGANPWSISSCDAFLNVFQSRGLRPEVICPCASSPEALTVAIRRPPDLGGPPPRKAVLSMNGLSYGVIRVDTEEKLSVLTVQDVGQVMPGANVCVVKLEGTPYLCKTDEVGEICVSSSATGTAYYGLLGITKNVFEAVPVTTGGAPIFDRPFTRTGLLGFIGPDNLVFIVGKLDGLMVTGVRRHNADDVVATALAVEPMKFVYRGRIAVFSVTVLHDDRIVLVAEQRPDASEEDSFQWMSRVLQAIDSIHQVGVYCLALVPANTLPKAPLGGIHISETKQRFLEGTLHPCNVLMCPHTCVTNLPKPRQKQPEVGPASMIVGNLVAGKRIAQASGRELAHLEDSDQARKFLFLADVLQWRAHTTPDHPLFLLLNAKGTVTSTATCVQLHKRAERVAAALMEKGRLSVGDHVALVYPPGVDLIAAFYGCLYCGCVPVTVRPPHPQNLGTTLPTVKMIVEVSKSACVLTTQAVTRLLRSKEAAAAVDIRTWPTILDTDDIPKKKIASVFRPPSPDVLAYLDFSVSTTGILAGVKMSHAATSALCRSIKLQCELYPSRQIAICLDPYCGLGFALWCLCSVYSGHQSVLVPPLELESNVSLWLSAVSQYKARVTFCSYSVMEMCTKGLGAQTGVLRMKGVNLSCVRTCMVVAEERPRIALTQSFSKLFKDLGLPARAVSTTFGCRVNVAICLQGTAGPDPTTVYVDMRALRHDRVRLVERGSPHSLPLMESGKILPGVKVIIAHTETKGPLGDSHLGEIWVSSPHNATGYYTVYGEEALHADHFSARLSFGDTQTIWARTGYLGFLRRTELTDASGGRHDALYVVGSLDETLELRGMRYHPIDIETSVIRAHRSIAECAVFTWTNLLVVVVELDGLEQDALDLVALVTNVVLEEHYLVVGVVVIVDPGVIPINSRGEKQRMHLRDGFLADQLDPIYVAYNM
# UniProt Q9UK59, sequence (Q9UK59 whole entry, looked up): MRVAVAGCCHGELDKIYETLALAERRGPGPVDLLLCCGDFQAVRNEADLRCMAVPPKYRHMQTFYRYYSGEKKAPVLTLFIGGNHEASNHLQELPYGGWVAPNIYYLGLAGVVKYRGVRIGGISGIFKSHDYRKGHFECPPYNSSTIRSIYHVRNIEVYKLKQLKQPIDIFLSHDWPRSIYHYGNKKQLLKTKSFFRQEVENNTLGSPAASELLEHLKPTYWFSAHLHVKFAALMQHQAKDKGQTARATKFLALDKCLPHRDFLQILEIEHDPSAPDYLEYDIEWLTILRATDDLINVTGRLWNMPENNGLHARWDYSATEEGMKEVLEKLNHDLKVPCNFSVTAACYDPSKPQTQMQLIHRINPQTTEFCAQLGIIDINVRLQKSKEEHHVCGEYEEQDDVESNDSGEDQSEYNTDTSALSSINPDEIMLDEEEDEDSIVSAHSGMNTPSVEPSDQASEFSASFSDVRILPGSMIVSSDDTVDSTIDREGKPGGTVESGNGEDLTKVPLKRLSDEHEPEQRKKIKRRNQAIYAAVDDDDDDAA
# UniProt Q8IYI6, sequence (Q8IYI6 whole entry, looked up): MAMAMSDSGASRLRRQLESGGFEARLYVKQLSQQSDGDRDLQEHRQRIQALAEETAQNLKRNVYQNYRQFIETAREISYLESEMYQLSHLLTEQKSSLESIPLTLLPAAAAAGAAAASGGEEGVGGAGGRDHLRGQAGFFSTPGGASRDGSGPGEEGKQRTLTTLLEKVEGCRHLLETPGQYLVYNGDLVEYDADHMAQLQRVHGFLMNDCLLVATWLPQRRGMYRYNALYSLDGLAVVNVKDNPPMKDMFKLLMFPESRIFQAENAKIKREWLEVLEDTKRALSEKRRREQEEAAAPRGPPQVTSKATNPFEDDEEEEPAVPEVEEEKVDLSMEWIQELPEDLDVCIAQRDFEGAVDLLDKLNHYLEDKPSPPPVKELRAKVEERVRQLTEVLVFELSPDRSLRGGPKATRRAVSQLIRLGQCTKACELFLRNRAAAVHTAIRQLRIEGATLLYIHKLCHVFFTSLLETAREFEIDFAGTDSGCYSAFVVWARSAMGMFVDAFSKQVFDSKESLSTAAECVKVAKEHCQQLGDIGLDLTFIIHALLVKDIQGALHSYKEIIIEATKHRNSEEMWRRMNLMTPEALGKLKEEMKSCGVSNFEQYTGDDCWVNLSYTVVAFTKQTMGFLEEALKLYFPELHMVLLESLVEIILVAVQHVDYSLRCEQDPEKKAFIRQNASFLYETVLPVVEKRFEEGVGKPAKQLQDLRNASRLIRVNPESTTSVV
# UniProt Q16531, sequence (Q16531 whole entry, looked up): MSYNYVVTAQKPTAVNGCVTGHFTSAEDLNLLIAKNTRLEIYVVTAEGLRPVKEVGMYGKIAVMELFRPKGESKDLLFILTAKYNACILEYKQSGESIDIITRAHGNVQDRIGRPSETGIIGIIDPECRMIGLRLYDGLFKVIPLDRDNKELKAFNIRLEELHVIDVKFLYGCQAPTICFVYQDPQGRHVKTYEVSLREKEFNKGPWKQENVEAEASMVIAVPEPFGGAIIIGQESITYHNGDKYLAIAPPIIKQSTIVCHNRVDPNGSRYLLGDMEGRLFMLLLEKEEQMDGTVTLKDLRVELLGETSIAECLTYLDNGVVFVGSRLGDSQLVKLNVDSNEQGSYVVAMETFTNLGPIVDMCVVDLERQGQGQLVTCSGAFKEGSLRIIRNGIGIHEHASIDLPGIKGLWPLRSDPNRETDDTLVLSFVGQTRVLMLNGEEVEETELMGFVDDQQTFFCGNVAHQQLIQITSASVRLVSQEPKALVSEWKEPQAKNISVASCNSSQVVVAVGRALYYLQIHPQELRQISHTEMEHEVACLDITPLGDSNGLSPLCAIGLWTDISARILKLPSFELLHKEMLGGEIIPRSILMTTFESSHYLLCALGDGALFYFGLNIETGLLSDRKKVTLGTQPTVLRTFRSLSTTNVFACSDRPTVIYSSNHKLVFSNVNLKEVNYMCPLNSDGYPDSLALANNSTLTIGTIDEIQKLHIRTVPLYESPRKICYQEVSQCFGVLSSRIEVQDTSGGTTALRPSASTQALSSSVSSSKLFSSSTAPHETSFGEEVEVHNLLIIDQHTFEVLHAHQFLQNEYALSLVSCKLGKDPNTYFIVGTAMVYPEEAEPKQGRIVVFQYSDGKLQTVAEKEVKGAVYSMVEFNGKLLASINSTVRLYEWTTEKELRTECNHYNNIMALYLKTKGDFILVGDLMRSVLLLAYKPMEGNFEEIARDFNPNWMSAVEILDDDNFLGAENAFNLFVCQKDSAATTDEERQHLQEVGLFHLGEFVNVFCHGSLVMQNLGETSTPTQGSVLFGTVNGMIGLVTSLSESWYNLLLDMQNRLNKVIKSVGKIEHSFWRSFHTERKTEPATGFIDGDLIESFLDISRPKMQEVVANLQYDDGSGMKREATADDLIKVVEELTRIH
# UniProt O60888, sequence (O60888 whole entry, looked up): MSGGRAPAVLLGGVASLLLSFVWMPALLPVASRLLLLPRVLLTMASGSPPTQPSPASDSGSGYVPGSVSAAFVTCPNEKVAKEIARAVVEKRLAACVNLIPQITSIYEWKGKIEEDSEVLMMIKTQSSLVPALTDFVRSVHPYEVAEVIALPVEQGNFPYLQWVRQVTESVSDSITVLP
# UniProt Q16254, sequence (Q16254 whole entry, looked up): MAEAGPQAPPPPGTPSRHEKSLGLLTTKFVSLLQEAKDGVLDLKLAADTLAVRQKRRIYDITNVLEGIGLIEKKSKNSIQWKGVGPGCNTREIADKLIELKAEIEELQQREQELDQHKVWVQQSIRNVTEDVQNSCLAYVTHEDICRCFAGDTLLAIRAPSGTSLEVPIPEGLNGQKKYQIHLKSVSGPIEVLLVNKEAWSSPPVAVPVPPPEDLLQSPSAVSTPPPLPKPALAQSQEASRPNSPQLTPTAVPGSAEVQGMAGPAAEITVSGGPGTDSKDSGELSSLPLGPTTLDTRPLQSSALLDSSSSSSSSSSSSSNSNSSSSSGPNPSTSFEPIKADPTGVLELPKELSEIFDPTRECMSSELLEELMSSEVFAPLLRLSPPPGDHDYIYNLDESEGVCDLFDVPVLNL
row,Target,log2 fold change
1,CTU1 (UniProt Q7Z7A3),0.041
2,DNAJC1 (UniProt Q96KC8),0.02
3,EIF4E isoform 2 (UniProt P06730),0.089
4,DIP2A (UniProt Q14689),0.053
5,DBN1 isoform 3 (UniProt Q16643),0.099
6,EXOC6 (UniProt Q8TAG9),-0.007
7,EXTL2 (UniProt Q9UBQ6),0.019
8,DDOST (UniProt P39656),-0.027
9,DDX39A (UniProt O00148),0.099
10,ERCC6 (UniProt Q03468),-0.079
11,DYRK1A isoform 2 (UniProt Q13627),-0.009
12,DBR1 (UniProt Q9UK59),0.02
13,EEF1G isoform 2 (UniProt P26641),-0.083
14,DHFR (UniProt P00374),-0.008
15,EFL1 (UniProt Q7Z2Z2),-0.019
16,FAM114A2 (UniProt Q9NRY5),-0.03
17,DNAAF2 (UniProt Q9NVR5),-0.023
18,EXOC8 (UniProt Q8IYI6),-0.001
19,DUS3L (UniProt Q96G46),0.008
20,DHPS (UniProt P49366),-0.004

row,Target,log2 fold change
1,EDEM2 (UniProt Q9BV94),-0.014
2,DHX16 (UniProt O60231),0
3,ERCC2 (UniProt P18074),0.003
4,DHCR24 (UniProt Q15392),0.02
5,DNM2 (UniProt P50570),0.017
6,EHBP1L1 (UniProt Q8N3D4),-0.054
7,FAM118B (UniProt Q9BPY3),0.073
8,EBNA1BP2 (UniProt Q99848),-0.013
9,CUTA isoform 2 (UniProt O60888),-0.018
10,EXOC1 (UniProt Q9NV70),-0.015
11,DFFB (UniProt O76075),-0.047
12,ELOVL1 (UniProt Q9BW60),-0.006
13,FAM3A (UniProt P98173),-0.011
14,DTWD2 (UniProt Q8NBA8),0.001
15,DDB1 (UniProt Q16531),0.026
16,E2F4 (UniProt Q16254),-0.009
17,DPH5 isoform 5 (UniProt Q9H2P9),0.025
18,CTNNB1 (UniProt P35222),-0.116
19,FAM50A (UniProt Q14320),-0.011

# Compound: CC(=O)c1cnc2ccc(-c3cc(Cl)c(O)c(Cl)c3)nc2c1N[C@H]1CC[C@H](CN(C)C)CC1
# Experiment: as above
# How it was run: as §1
row,Target,log2 fold change
1,CTU1 (UniProt Q7Z7A3),0.02
2,DNAJC1 (UniProt Q96KC8),-0.026
3,EIF4E isoform 2 (UniProt P06730),0.308
4,DIP2A (UniProt Q14689),-0.06
5,DBN1 isoform 3 (UniProt Q16643),0.061
6,EXOC6 (UniProt Q8TAG9),-0.014
7,EXTL2 (UniProt Q9UBQ6),-0.073
8,DDOST (UniProt P39656),0.057
9,DDX39A (UniProt O00148),-0.224
10,ERCC6 (UniProt Q03468),0.11
11,DYRK1A isoform 2 (UniProt Q13627),-0.358 (active)
12,DBR1 (UniProt Q9UK59),-0.043
13,EEF1G isoform 2 (UniProt P26641),0.044
14,DHFR (UniProt P00374),-0.06
15,EFL1 (UniProt Q7Z2Z2),-0.039
16,FAM114A2 (UniProt Q9NRY5),0.013
17,DNAAF2 (UniProt Q9NVR5),0.014
18,EXOC8 (UniProt Q8IYI6),0.014
19,DUS3L (UniProt Q96G46),-0.031
20,DHPS (UniProt P49366),0.02

row,Target,log2 fold change
1,EDEM2 (UniProt Q9BV94),-0.062
2,DHX16 (UniProt O60231),-0.257 (active)
3,ERCC2 (UniProt P18074),-0.165
4,DHCR24 (UniProt Q15392),0.157
5,DNM2 (UniProt P50570),-0.023
6,EHBP1L1 (UniProt Q8N3D4),-0.077
7,FAM118B (UniProt Q9BPY3),-0.118
8,EBNA1BP2 (UniProt Q99848),0.013
9,CUTA isoform 2 (UniProt O60888),0.085
10,EXOC1 (UniProt Q9NV70),-0.033
11,DFFB (UniProt O76075),0.011
12,ELOVL1 (UniProt Q9BW60),0.018
13,FAM3A (UniProt P98173),0.028
14,DTWD2 (UniProt Q8NBA8),0.009
15,DDB1 (UniProt Q16531),0.002
16,E2F4 (UniProt Q16254),-0.073
17,DPH5 isoform 5 (UniProt Q9H2P9),-0.01
18,CTNNB1 (UniProt P35222),0.263
19,FAM50A (UniProt Q14320),-0.01
